Only some compounds are listed: those with a hit (about 4% of all), similar ones and a draw of the others.
CF NFkB inh: inhibitors of cystic fibrosis induced NF-kB; 360,000 compounds, 0.86% hits; KKLEB NF-kB-GFP reporter, PAF-induced, GFP fluorescence overnight; inhibition, % at 5 µM;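 active = at least 50% inhibition at 5 µM, scaled per plate between neutral and stimulator controls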;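 note: PAF is a Pseudomonas aeruginosa culture filtrate used as stimulus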
TROY signal inh: inhibitors of TROY-dependent NF-kB signaling; Q293 LMP1-TROYcd NF-kB luciferase reporter, 4 h; inhibition, % at 10 µM; 360,000 compounds, 0.98% hits;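 active = compounds whose plate-normalised and pattern-corrected inhibition of the luciferase reporter signal at the single screening dose is 50% or more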
KKLEB tox: counter-screen for CF NF-kB inhibitors: cytotoxicity | KKLEB CF airway cells viability, ATPlite luminescence, overnight; hits give low values; cells stimulated with P. aeruginosa culture filtrate | activity change (cytotoxicity), % at 5 µM | 360,000 compounds, 0.36% hits | AID 602141;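 active = corrected activity change at or below -50% at 5 µM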
HIF-2a inh: blocks HIF-2a reporter activity. AID 624352. 786-0 RCC cells HIF-2a reporter, luciferase luminescence, overnight. 360,000 compounds, 0.72% hits. inhibition, % at 18.8 µM;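 active = inhibition of the luminescence signal of 40% or more relative to plate controls, in a single-dose primary screen at 18.75 µM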
Peg3 prom inh: inhibitors of Peg3 promoter | HeLa PEG-Prom luciferase reporter, luminescence, overnight | inhibition, % at 20 µM | 360,000 compounds, 1.7% hits | AID 588405;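 active = inhibition of at least 50% at 20 µM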
TWEAK-Fn14 inh: blocks TWEAK-Fn14 interaction in a reporter cell assay; inhibition, % at 10 µM; TWEAK-stimulated Fn14 reporter cells, luciferase luminescence, 8 h; 360,000 compounds, 2% hits; in the data active = inhibition above about 50%
Each line names hits and unclear results; the compound was inactive in the other large screens; ! = not active in a repeat.

CCCc1nc(NCCO)c(C#N)c2c1CCCC2	none
O=C(c1ccc2c(=O)n(CCc3ccccc3)c(=O)[nH]c2c1)N1CCN(c2ccccc2)CC1	none
O=C(COC(=O)c1ccc(F)c([N+](=O)[O-])c1)NC(=O)NCc1ccccc1	Peg3 prom inh 97.0
O=C1N=c2ccccc2=C1c1sc(=S)n(NC(=O)c2ccccc2)c1O	none
O=C(N/N=C/c1cc([N+](=O)[O-])ccc1O)C12CC3CC(CC(C3)C1)C2	none
CCN(C[C@H]1N[C@@](Cc2ccccc2)(C(=O)OC)[C@H]2C(=O)N(C)C(=O)[C@@H]12)C(=O)NC(C)C	none
Cc1cc(C=C2C(=O)c3ccccc3C2=O)c(C)n1-c1ccc(C(=O)O)cc1	none
COP(=O)(OC)C(Nc1ccc(C)cc1)c1ccc(Br)cc1 (centres undefined)	none
COCCn1c(C)cc(C(=O)COC(=O)c2ccc(Br)o2)c1C	TROY signal inh 55.5, TWEAK-Fn14 inh 55.1
CCN1/C(=C/c2ccc3cc(C)ccc3[n+]2CC)Sc2ccccc21	TROY signal inh 64.9, HIF-2a inh 74.9, Peg3 prom inh 104.3, TWEAK-Fn14 inh 72.1
CC(=O)c1ccc(NC(=S)Nc2ccc(N3CCOCC3)cc2)cc1	TROY signal inh 51.3
COc1cc(C(=S)N2CCOCC2)ccc1OC(=O)c1cc([N+](=O)[O-])cc([N+](=O)[O-])c1	none
C=C1C(=O)O[C@H]2[C@H]1[C@H](OC(=O)/C(C)=C\C)C[C@]1(CO1)[C@@H]1[C@H](OC(C)=O)C=C(C)[C@]21O	none
CCN1/C(=C/c2ccc3cc(C)ccc3[n+]2CC)Sc2cc(C)c(C)cc21	Peg3 prom inh 52.2
O=C(Nc1ccc(N2CCN(C(=O)c3ccccc3)CC2)cc1)c1cc2ccccc2o1	TROY signal inh 70, Peg3 prom inh 72, TWEAK-Fn14 inh 91
Cc1ccc(C2=C(O)C(=O)C(c3ccc(C)cc3)=C(O)C2=O)cc1	CF NFkB inh 55.6
COc1cccc(/C=N/Nc2nccnc2Cl)c1O	Peg3 prom inh 53, TWEAK-Fn14 inh 65
COc1cccc(OCc2ccc(C(=O)NCC3CCCO3)cc2)c1 (centres undefined)	TROY signal inh 52.5, TWEAK-Fn14 inh 62.8
COc1ccc([C@H]2CC(=O)C=C(c3ccc(OC)c(F)c3)C2)cc1	none
CN(C(=O)c1cccc(NC(=O)Cc2ccc(NC(=O)C3CCCN(C(=O)CCc4ccccc4)C3)cc2)c1)C1CCCC1 (centres undefined)	TWEAK-Fn14 inh 53.4
O=c1c2ccccc2nc(-c2ccco2)n1CCc1ccc(O)cc1	TWEAK-Fn14 inh 64
Cc1ccc(O)c(C(=O)C=Cc2ccccc2)c1	TWEAK-Fn14 inh 53.9
Cc1cc(C(=O)CN2C(=O)NC(C)(c3ccccc3)C2=O)c(C)n1CC1CCCO1 (centres undefined)	none
Nc1nc(Nc2ccccc2)nc(NC2CCCCC2)c1[N+](=O)[O-]	TROY signal inh 73.9
O=C(c1cc(-c2ccc3c(c2)OCO3)on1)N1CCOCC1	TWEAK-Fn14 inh 77.2
CC(=O)c1c(C)n(-c2ccc(Br)cc2)c2ccc(O)cc12	none
CCO/C(C)=N/Oc1cncnc1	none
Cc1ccc(S(=O)(=O)N2CCC[C@H]2C(=O)NC2CCCCC2)cc1	none
Cc1ccc(C)c(N2CCN(C(=O)CCS(=O)(=O)c3ccc4c(c3)NC(=O)C(C)S4)CC2)c1 (centres undefined)	TWEAK-Fn14 inh 72
COc1nc(NCCc2ccc(OC)c(OC)c2)nc(OC)n1	none
Cc1ccc2cc(CCNS(=O)(=O)c3ccc(F)cc3)c(=O)[nH]c2c1C	TROY signal inh 56, TWEAK-Fn14 inh 59
COc1ccc(CNC(=O)CSc2nnc3c(n2)[nH]c2ccc(F)cc23)cc1	none
CCCCCCOC(=O)C[N+](C)(C)CCOC1CC2CCC1(C)C2(C)C (centres undefined)	none
COc1ccc(NC(=S)N(CCN(C)C)C(C)c2ccncc2)cc1Cl (centres undefined)	Peg3 prom inh 54.3
CSc1ncccc1C(=O)Nc1cccc(S(=O)(=O)N2CCCCC2)c1	none
CC(=O)Nc1nc(C)c(-c2csc(Nc3ccccn3)n2)s1	CF NFkB inh 56.1!
CCOC(=O)c1nnn(-c2nc(N3CCCC3)nc(N3CCCC3)n2)c1-c1ccccc1	none
CCCN1C(=O)C(=O)c2cc(C)ccc21	none
Cc1n[nH]c(C)c1CCc1nc2c3ccccc3nc(SCC(=O)Nc3ccccc3F)n2n1	none
CCOc1ccccc1Nc1nc(-c2sc(NC(=O)c3ccco3)nc2C)cs1	Peg3 prom inh 60.3
O=C(NCc1cccs1)c1ccc(-c2ccc(F)c(F)c2)c2ccoc12	none
CC[C@@H](C)[C@H](C(CC(=O)N1CCCC1[C@@H](OC)[C@H](C)C(=O)N[C@H](Cc1ccccc1)c1nccs1)OC)N(C)C(=O)[C@H](NC(=O)[C@@H](C(C)C)N(C)C)C(C)C (some centres undefined)	CF NFkB inh 62.5
COc1ccc(NC(=O)CN2CCCCCC2)cc1OC	none
O=C1CSC(c2ccccn2)N1c1ccc(Cl)c(Cl)c1 (centres undefined)	TWEAK-Fn14 inh 107.5
COCCn1c(C)cc(C(=O)COC(=O)CNC(=O)c2ccccc2)c1C	TROY signal inh 53.8, TWEAK-Fn14 inh 63.2
Clc1ccc(OCc2nc(-c3ccccn3)no2)c(Br)c1	TWEAK-Fn14 inh 66.9
COc1ccc2sc(-c3ccccc3OC)c(-c3ccc(OCCN4CCOCC4)cc3)c2c1	none
O=C(Nc1ccccc1C(=O)Nc1nnc(C(F)(F)F)s1)c1ccccc1Cl	CF NFkB inh 56.2, TROY signal inh 66.4, KKLEB tox -60.7, TWEAK-Fn14 inh 61.5
COC(=O)c1ccccc1NC(=O)CSc1nncn1-c1cccnc1	none
O=C1C=CC(=O)c2c(O)c(N3CCN(CCO)CC3)c(Cl)c(O)c21	HIF-2a inh 89.9, Peg3 prom inh 101.7
Cc1ccsc1C(=O)Nc1ccc2c(c1)OCCO2	none
COc1ccccc1-c1nc(-c2ccccn2)no1	TROY signal inh 66.0, HIF-2a inh 43.1, TWEAK-Fn14 inh 96.1
CC1CCCN(C(=O)c2ccc(S(=O)(=O)N3CCC(c4nc5ccccc5s4)CC3)cc2)C1 (centres undefined)	TROY signal inh 52, TWEAK-Fn14 inh 57
Nc1nccnc1C(=O)OCC(=O)Nc1ccc2[nH]c(=O)[nH]c2c1	none
O=C(OCCN1C(=O)c2cccc3c(N4CCOCC4)ccc(c23)C1=O)c1ccc(Cl)cc1Cl	TWEAK-Fn14 inh 90.3
COc1cccc(/C=N/Nc2ncnc(Cl)c2N)c1O	TROY signal inh 61, HIF-2a inh 63, Peg3 prom inh 85
O=C(NC1CC2CCCC(C1)N2C(=O)Nc1ccccc1F)C1CC1 (centres undefined)	none
O=[N+]([O-])c1ccc(Sc2ncccn2)c([N+](=O)[O-])c1	TWEAK-Fn14 inh 54.4
COc1cc(/C=C2\C(=O)ON=C2c2ccccc2)cc(Br)c1O	HIF-2a inh 51.3, Peg3 prom inh 51.3
CCOC(=O)c1c(O)c2cc(Cl)ccc2n(CC)c1=O	none
O=C(CCNS(=O)(=O)c1cccc2nsnc12)Nc1ccc2c(c1)OCCO2	TWEAK-Fn14 inh 57.7
CCc1nc2ccc(C(=O)N(CC)CCN(C)C)cn2c1N(CC)C(=O)NCCc1ccccc1	none

High-throughput results from PubChem BioAssay.
